For test [1], the target named is ATPase family AAA domain-containing protein 5 (Homo sapiens) (UniProt Q96QE3). Put plainly: Validation screen for small molecules that inhibit ELG1-dependent DNA repair in human embryonic kidney (HEK293T) cells expressing luciferase-tagged ELG1 (AID 493107). Note: nearly all actives have a fitted effect of over 70% in size. Note: potency is the fitted concentration of half-maximal effect. In outline: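 Quantitative HTS in HEK293T cells carrying luciferase-tagged ELG1, stimulated with 5-fluorouridine alongside compound for 16 hr. Loss of luciferase signal marks inhibition of ELG1 response.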
Chain of ATPase family AAA domain-containing protein 5 (Homo sapiens) (Q96QE3 whole entry, looked up, the tested form may be a part): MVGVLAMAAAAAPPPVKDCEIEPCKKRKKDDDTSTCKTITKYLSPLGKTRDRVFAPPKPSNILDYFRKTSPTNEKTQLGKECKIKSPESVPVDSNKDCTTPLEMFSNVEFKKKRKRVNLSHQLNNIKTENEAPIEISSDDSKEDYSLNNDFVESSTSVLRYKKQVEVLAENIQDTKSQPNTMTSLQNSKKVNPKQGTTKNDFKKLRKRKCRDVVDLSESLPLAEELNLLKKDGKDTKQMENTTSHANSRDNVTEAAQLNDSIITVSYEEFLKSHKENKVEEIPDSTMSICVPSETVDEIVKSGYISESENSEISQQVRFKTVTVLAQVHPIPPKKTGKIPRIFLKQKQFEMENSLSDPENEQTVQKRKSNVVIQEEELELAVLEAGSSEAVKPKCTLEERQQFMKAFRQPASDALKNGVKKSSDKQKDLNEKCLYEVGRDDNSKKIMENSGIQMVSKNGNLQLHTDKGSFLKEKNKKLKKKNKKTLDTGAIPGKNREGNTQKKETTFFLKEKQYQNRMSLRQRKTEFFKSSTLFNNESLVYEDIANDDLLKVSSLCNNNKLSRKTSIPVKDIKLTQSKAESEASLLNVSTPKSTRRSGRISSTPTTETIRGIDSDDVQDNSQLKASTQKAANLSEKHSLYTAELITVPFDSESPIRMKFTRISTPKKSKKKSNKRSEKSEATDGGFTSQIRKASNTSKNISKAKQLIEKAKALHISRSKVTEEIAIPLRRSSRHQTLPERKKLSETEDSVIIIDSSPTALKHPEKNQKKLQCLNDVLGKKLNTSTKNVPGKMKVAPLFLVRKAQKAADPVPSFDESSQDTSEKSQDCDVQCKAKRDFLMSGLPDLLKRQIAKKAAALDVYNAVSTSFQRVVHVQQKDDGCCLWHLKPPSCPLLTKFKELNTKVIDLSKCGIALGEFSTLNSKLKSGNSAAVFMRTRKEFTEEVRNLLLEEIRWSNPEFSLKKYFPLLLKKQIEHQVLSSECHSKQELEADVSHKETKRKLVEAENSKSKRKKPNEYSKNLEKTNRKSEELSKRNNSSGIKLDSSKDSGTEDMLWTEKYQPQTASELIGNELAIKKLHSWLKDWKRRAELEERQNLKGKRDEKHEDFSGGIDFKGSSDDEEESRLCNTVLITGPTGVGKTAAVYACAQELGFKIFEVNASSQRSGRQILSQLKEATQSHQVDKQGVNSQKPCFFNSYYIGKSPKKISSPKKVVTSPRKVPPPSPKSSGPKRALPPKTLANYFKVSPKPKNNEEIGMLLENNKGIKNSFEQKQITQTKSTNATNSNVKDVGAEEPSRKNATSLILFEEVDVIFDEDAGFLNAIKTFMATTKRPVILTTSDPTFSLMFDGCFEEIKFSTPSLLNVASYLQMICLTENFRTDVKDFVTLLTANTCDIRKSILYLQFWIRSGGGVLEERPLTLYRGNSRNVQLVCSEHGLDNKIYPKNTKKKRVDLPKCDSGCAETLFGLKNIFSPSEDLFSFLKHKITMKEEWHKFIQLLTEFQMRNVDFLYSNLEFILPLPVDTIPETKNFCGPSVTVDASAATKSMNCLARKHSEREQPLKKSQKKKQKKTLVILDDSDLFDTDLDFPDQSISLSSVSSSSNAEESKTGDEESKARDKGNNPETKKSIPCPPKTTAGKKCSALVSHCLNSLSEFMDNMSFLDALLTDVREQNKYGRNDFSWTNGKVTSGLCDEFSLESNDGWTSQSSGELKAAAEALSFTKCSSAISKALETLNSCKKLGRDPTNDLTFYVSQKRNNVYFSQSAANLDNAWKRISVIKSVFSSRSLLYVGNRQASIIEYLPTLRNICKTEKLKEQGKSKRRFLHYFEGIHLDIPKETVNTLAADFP

In test [2] the target is Thyrotropin-releasing hormone receptor (Homo sapiens) (UniProt P34981). Put plainly: qHTS for Small Molecule Agonists and Allosteric Enhancers of Human TRH Receptor: Validation Screen for Agonists (AID 493127;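 active = calcium activation more than 3 SD above the typical response in the agonist read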;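 note: intracellular calcium rise by fluo-8 fluorescence before TRH EC20 addition; 0% is about no effect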). The note with it: TRH receptor agonist cell assay; at 2 µM; stronger effect = higher value. Put shortly:
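Gq-coupled calcium mobilization in TRHR cells after compound addition, monitored kinetically with fluo-8 dye on an FDSS reader.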
A general note: In qHTS, concentration-response curves come from the screen itself.

Test [3] in a line: qHTS for Inhibitors of Cell Surface uPA Generation: Validation Assay (AID 493164).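 Note: RAW 264.7 macrophage cells exposed to compound for 18 h; 0% is about no effect.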 In outline:
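RAW 264.7, 4000 cells/well, o/n plating; cpd 7-pt 1:5 dilution 2.45 nM–38.3 uM final; 18 h, 37 C/5% CO2; ATP-Lite, 5 s luminescence exposure.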

In test [4] the target is Galactokinase (Homo sapiens) (UniProt P51570). Put plainly: qHTS Validation Assay for Inhibitors of Human Galactokinase (GALK) (AID 493189). Note: potency is the fitted concentration of half-maximal effect. In outline:
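GALK (5 nM) with 35 uM ATP and 100 uM galactose in HEPES pH8.0, MgCl2, NaCl, DTT, BSA; 1 h at room temperature. Residual ATP read by Kinase-Glo Plus luminescence after 10 min.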

The nature of test [5]: Validation screen for small molecules that induce DNA re-replication in SW480 colon adenocarcinoma cells (AID 504364). Note: potency is the fitted concentration of half-maximal effect. In outline: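 Cells are treated 48 hr with test compound, stained 40 min with Hoechst at 37 C, and scanned for nuclear fluorescence; compounds inducing re-replication increase nuclei with elevated intensity.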
The target of test [6] is Peptidyl-prolyl cis-trans isomerase NIMA-interacting 1 (Homo sapiens) (UniProt Q13526). Put plainly: qHTS Validation Assay to Find Inhibitors of Pin1 (AID 504536; active = well fitted inhibition curve with a large enough effect in the polarisation, with a control signal flat, not every such curve was filed as active; the % refers to the polarisation; note: potency is the fitted concentration of half-maximal effect). Put shortly: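 Fluorescence polarization competition: compounds (titration) displace HiFluor-488-labeled Pin1-1b peptide from Pin1 (0.3 uM final) in pH 7.5 HEPES buffer with DTT, 10 min at room temperature; %Activity normalized to no-enzyme wells, curves fitted.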
Chain of Peptidyl-prolyl cis-trans isomerase NIMA-interacting 1 (Homo sapiens) (Q13526 whole entry, looked up): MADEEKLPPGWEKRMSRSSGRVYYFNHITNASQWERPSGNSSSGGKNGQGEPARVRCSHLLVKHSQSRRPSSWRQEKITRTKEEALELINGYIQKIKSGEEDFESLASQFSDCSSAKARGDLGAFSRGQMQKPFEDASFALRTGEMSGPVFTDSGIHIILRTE

In test [7] the target is Ubiquitin carboxyl-terminal hydrolase 1 (Homo sapiens) (UniProt O94782). Put plainly: Inhibitors of USP1/UAF1: Pilot qHTS (AID 504865). Note: nearly all actives have a fitted effect of over 35% in size. Note: potency is the fitted concentration of half-maximal effect. In outline: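 USP1/UAF1 complex (1nM) preincubated with compound 15 min at room temperature, then Ub-Rho substrate (150nM final) added. Fluorescence read kinetically at 480/540 nm, 6 reads every 60 seconds. Buffer: 50mM HEPES pH 7.8, 0.5mM EDTA, 0.1 mg/ml BSA, 1mM TCEP, 0.01% Tween-20.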
Chain of Ubiquitin carboxyl-terminal hydrolase 1 (Homo sapiens) (O94782 whole entry, looked up): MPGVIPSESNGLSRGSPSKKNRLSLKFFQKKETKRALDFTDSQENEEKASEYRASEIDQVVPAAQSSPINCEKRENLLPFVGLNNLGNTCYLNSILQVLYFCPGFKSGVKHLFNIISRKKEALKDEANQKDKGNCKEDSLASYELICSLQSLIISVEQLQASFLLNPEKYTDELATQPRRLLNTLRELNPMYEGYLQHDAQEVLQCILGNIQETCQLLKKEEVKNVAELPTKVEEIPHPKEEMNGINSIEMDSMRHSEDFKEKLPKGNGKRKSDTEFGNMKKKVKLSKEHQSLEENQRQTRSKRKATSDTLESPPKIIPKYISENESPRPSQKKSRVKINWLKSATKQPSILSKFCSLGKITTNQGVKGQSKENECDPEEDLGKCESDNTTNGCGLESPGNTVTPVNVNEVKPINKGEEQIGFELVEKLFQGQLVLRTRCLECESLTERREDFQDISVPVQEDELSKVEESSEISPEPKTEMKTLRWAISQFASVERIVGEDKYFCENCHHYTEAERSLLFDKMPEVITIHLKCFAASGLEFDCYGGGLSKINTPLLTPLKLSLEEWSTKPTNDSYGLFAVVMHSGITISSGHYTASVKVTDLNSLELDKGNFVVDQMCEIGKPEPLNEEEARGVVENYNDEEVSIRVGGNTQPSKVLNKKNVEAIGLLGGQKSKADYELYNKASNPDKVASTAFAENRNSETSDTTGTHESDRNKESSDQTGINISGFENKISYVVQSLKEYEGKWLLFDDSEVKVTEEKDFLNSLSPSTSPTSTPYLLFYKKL

Test [8] concerns the target phosphoglycerate mutase (Leishmania major) (UniProt Q4Q090). Put plainly: qHTS Validation Assay to Find Inhibitors of Phosphoglycerate Mutase (AID 504548).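 Note: end-point luminescence from Kinase-GloPlus after the PGAM reaction; series mostly up to about 58 µM; % is set by controls: 0 for no effect and ±100 for the full control effect.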 In outline: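 Inhibition of L. major PGAM was assessed by Kinase-GloPlus luminescence following a 45-minute room-temperature reaction with enzyme at 1.25nM final.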
Test [9] in a line: Nrf2 qHTS screen for inhibitors: Validation (AID 493153; active = well fitted inhibition curve with a large enough effect in the main read-out, with a control signal flat, not every such curve was filed as active). The note with it: Potency: luciferase luminescence; viability change: measured here: cytotoxicity max response. In outline:
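Dose-response validation uses reporter A549 cells with firefly luciferase under an antioxidant response element. Compounds stay on cells 18-24 h at 37°C, and luminescence indicates Nrf2-driven transcription.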

The target of test [10] is Phosphoglycerate kinase, glycosomal (Trypanosoma brucei brucei) (UniProt P07378). Put plainly: qHTS Validation Assay to Find Inhibitors of Phosphoglycerate Kinase (AID 504547). Note: potency is the fitted concentration of half-maximal effect. In outline:
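PGK activity was coupled to GAPDH (100nM final), which generates the unstable substrate 1,3-bisphosphoglycerate in-well. Reactions ran 60 minutes at room temperature in 100mM TEA pH 7.6, 5mM MgCl2, 0.01% Tween-20, then Kinase-Glo Plus luminescence was read.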

“And” between values parts separate entries of the source, which are not always exact repeats. Equal values may be shown once. Results filed as inconclusive are left out. The source made the active and inactive calls. Unless noted, calls come from the whole dose curve; as a rule, active = well fitted curve in the direction sought with a large enough effect; inconclusive = small, poorly fitted or top-dose-only effect, or another doubt; inactive = no such curve, though single readings can be large; an effect the other way counts as inactive or inconclusive.

Chain of phosphoglycerate mutase (Leishmania major) (Q4Q090 1-553): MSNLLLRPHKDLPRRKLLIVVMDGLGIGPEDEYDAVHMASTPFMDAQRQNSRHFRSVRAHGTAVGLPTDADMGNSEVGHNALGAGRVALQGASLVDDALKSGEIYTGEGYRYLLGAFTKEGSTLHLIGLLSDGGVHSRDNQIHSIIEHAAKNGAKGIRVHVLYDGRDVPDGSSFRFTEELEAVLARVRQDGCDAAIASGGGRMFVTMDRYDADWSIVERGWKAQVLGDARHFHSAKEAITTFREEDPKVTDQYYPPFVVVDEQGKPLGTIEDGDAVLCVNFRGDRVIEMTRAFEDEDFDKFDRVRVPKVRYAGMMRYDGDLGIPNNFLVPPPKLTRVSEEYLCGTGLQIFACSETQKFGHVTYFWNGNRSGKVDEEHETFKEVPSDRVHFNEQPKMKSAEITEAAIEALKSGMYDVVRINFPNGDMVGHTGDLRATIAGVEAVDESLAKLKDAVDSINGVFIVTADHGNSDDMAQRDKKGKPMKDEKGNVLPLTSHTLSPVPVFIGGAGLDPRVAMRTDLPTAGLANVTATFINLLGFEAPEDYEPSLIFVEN
Chain of Phosphoglycerate kinase, glycosomal (Trypanosoma brucei brucei) (P07378 whole entry, looked up): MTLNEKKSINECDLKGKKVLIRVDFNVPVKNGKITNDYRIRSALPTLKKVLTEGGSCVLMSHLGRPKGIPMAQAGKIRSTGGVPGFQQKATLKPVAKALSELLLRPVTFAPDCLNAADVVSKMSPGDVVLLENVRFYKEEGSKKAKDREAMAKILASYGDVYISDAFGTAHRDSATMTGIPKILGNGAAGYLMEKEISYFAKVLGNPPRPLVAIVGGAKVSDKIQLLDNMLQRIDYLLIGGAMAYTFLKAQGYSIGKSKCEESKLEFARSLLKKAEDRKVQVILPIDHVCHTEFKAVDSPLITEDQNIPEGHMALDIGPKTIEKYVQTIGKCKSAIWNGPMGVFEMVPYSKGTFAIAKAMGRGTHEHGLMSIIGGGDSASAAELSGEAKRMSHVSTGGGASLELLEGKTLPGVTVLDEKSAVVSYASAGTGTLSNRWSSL
Chain of Galactokinase (Homo sapiens) (P51570 whole entry, looked up): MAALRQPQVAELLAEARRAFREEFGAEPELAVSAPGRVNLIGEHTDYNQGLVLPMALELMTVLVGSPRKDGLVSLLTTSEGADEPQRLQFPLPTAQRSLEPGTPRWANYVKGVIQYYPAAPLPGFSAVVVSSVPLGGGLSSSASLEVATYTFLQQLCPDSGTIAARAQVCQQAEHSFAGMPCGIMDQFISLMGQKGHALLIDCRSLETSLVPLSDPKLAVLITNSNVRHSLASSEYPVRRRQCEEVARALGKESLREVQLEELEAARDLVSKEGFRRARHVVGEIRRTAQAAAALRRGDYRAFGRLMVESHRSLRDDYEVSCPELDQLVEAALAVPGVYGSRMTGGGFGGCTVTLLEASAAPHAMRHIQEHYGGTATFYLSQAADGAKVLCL
Chain of Thyrotropin-releasing hormone receptor (Homo sapiens) (P34981 whole entry, looked up): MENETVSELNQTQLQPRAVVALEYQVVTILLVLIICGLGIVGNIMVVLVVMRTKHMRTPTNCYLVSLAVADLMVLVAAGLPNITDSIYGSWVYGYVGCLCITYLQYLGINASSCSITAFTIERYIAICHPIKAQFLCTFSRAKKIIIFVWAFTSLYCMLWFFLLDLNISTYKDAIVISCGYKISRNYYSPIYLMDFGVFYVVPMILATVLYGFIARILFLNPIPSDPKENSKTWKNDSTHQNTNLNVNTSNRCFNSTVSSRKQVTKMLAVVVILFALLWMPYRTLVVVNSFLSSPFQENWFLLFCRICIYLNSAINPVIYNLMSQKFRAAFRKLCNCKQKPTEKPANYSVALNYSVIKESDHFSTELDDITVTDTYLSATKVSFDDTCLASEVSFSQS

For the compound `COc1nc(C)nc(Cl)c1NC1=NCCN1`, the Potency entry in test [1], in test [4], in test [5], in test [6] and in test [7] was “inactive” throughout. In addition, the activation in test [2] is 0.688% (inactive). Also, the compound was called inactive in [3].

In the case of `CS(=O)(=O)Nc1ccc([N+](=O)[O-])cc1Oc1ccccc1`, the Potency entry in test [1], in test [5], in test [6] and in test [7] was “inactive” throughout. Moreover, in test [2], the activation was 1% (inactive).

For the compound `CN1C2CCC1CC(OC(=O)C(CO)c1ccccc1)C2` (configuration not stated), the Potency entry in test [1], in [4], in [5] and in test [6] was “inactive” throughout. For the same compound, the call in test [3] and in test [8] was inactive.

Turning to `Cc1ccccc1N1C(=O)c2cc(S(N)(=O)=O)c(Cl)cc2NC1C` (configuration not stated), the Potency result in test [1], in [9], in [4], in test [5], in test [6] and in test [7] was “inactive” each time. The viability change in test [9] was determined as 10.1%. Moreover, the compound was called inactive in test [3].

In the case of `Clc1ccccc1C(c1ccccc1)(c1ccccc1)n1ccnc1`, the Potency result in test [1], in test [4], in test [5] and in test [6] was “inactive” each time. Besides, the activation in test [2] was -13.1% (inactive). The outcome in test [3] and in test [8] was inactive.

Take `Clc1ccc(C(c2ccccc2Cl)C(Cl)Cl)cc1` (configuration not stated): the Potency result in [1], in test [4], in test [5], in [6] and in test [7] was “inactive” in each case. In addition, the activation in [2] was 1.38% (inactive). Moreover, the outcome in [3] was inactive.

In the case of `O=C(c1ccc(F)cc1)C1CCN(CCn2c(=O)[nH]c3ccccc3c2=O)CC1`, the Potency entry in test [1], in [9], in [4], in test [5], in test [6] and in test [7] was “inactive” each time. Moreover, in test [9], the viability change came to 2.61%. Besides, the outcome in test [3] was inactive.

`Cc1cn([C@H]2C[C@H](N=[N+]=[N-])[C@@H](CO)O2)c(=O)[nH]c1=O`: the Potency result in test [1], in test [9] and in [7] was “inactive” each time. In test [9], the viability change was 8.03%. Further, the compound was classed as inactive in test [3].

For the compound `Cc1cn([C@H]2C=C[C@@H](CO)O2)c(=O)[nH]c1=O`, the Potency result in [1], in test [9], in [4], in test [5], in test [6] and in test [7] was “inactive” throughout. Moreover, the viability change in [9] is 0.63%. In test [3], the compound was called inactive.

Turning to `OCCN1CCN(CCCN2c3ccccc3Sc3ccc(C(F)(F)F)cc32)CC1`, the Potency result in test [1], in test [4], in test [5] and in [6] was “inactive” throughout. The activation in test [2] was 1.88% (inactive). In addition, the call in [3] and in test [8] was inactive.

Regarding `CCC1(c2ccccc2)C(=O)NCNC1=O`, the Potency entry in test [1], in test [4], in test [5], in [6] and in test [7] was “inactive” throughout. For the same compound, the compound was classed as inactive in test [3].

As for `CC12CC3CC(C)(C1)CC(N)(C3)C2`, the Potency entry in test [1], in test [9], in test [4], in test [5], in [6] and in test [10] was “inactive” each time. Further, the Potency entry in test [7] was “inactive”. Moreover, the viability change in test [9] was -3.89%. Besides, the call in test [3] and in test [8] was inactive.

As to `COc1ccc2c(c1)c(CC(=O)O)c(C)n2C(=O)c1ccc(Cl)cc1`, the Potency result in test [1], in test [4], in test [5], in [6], in test [10] and in test [7] was “inactive” throughout. Also, the call in test [3] was inactive.

As to `COc1cc2nc(N3CCN(C(=O)C4COc5ccccc5O4)CC3)nc(N)c2cc1OC` (configuration not stated), in test [1], the Potency is 23.1 µM (active). The Potency result in test [9], in test [4], in test [5] and in [6] was “inactive” throughout. In test [9], the viability change is -11.8%. The compound was classed as inactive in test [3].

For `COC(=O)Nc1nc2ccc(C(=O)c3cccs3)cc2[nH]1`, the Potency result in [1], in test [9], in [4], in [6], in test [10] and in test [7] was “inactive” each time. In test [9], the viability change is -18.1%. In test [3], the result was inactive. The Potency in [5] is 0.116 µM (active).

On to `CC(COc1ccccc1)N(CCCl)Cc1ccccc1` (configuration not stated), for which the Potency result in test [1], in [4], in [5] and in test [6] was “inactive” throughout. In test [3], the call was inactive.

For the compound `CN1CCC(=C2c3ccccc3C=Cc3ccccc32)CC1`, the Potency result in test [1], in test [4], in test [5], in test [6] and in [7] was “inactive” each time. Further, the outcome in [3] and in test [8] was inactive.

As for `CCOC(=O)c1ncn2c1CN(C)C(=O)c1cc(F)ccc1-2`, the Potency result in [1], in test [9], in [4], in test [5], in test [6] and in test [10] was “inactive” throughout. Besides, in test [7], the Potency entry is “inactive”. In addition, the viability change in [9] is 2.56%. The compound was called inactive in test [3] and in [8].

Consider `OCCN(CCO)c1nc(N2CCCCC2)c2nc(N(CCO)CCO)nc(N3CCCCC3)c2n1`, for which the Potency in test [1] is 0.231 µM (active); in test [7] it was 31.6 µM (active) and 22.4 µM (active). The activation in [2] is 25.4% (inactive). Besides, the call in test [3] and in test [8] was inactive. The Potency entry in test [4], in test [5] and in test [10] was “inactive” each time.

Regarding `CN(Cc1cnc2nc(N)nc(N)c2n1)c1ccc(C(=O)N[C@@H](CCC(=O)O)C(=O)O)cc1`, the Potency entry in test [1], in [4], in test [5], in test [10] and in test [7] was “inactive” each time. The result in [3] was inactive.

Regarding `COc1cc2c(c(OC)c1OC)-c1ccc(OC)c(=O)cc1[C@@H](NC(C)=O)CC2`, the Potency entry in [1], in [4], in test [6] and in test [10] was “inactive” throughout. Besides, in [2], the activation is 0% (inactive). Besides, in test [3], the compound was called inactive.

On to `Cc1ccc(C(=O)Nc2ccc(S(=O)(=O)O)c3cc(S(=O)(=O)O)cc(S(=O)(=O)O)c23)cc1NC(=O)c1cccc(NC(=O)Nc2cccc(C(=O)Nc3cc(C(=O)Nc4ccc(S(=O)(=O)O)c5cc(S(=O)(=O)O)cc(S(=O)(=O)O)c45)ccc3C)c2)c1`, for which the Potency entry in [1] and in [5] was “inactive” in each case. Further, in test [2], the activation is 0.688% (inactive). Moreover, in test [3], the outcome was inactive. The Potency in test [4] was 17.8 µM (active); in test [6] it was 0.426 µM (active); in test [10] it was 2.69 µM (active); in test [7], 14.1 µM (active) and 7.94 µM (active) and 5.01 µM (active).

On to `CC(C)(Oc1ccc(C2CC2(Cl)Cl)cc1)C(=O)O` (configuration not stated), for which the Potency entry in test [1], in [9], in [4], in [5], in test [6] and in test [7] was “inactive” throughout. In addition, the viability change in [9] came out at 9.29%. For the same compound, the call in [3] and in [8] was inactive.

With `COc1cc2nc(N(C)CCCNC(=O)C3CCCO3)nc(N)c2cc1OC` (configuration not stated), the Potency result in [1], in [9], in [6], in test [10] and in [7] was “inactive” in each case. Moreover, the viability change in test [9] is -7.87%. The result in [3] and in test [8] was inactive.

As to `CC(C)NCC(O)COc1ccc(CCOCC2CC2)cc1` (configuration not stated), the Potency entry in test [1], in test [4], in [5], in test [6], in [10] and in test [7] was “inactive” throughout. The outcome in test [3] and in test [8] was inactive.

The values above are taken from PubChem BioAssay (NCATS).
